About 83,000 compounds went through this panel and 20% of them were active in at least one assay; those are over-represented in the sample as a whole.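 Cells were grown in 96-well plates and exposed to the test compound at a single concentration for 48 hours; results are reported as percent growth, with values below 10 considered active.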 Values without a mark were called inactive. Active and inactive are the calls of the source.
Tested on: HL-60(TB) leukemia
Experiment: NCI-60 one-dose screen, 48 h (100 = growth as untreated, 0 = no growth, -100 = all killed)
Details: 10 µM unless noted

SMILES	growth
N=c1c2c(=N)n3c(nc2nc2n1-c1ccccc1Sc1ccccc1-2)sc1cc(Cl)ccc13	50.3%
NC(=O)c1c(NC(=O)c2ccccn2)sc2c1CCC(=O)C2	-0.0087% (active)
O=C(c1ccccc1)N(CCc1ccc(Cl)cc1)C(=S)N(C(=O)c1ccccc1)c1ccccc1	90.3%
CCCCCCCCc1cc(Cl)c(O)c(Cl)c1	101%
CC(=O)C(C(C)=O)C(c1ccccc1)C(C(C)=O)C(C)=O	98.5%
CCC(CC)NCC(C)(C)O	97.7%
COc1ccc(/C=N/NC(=O)c2cccc3cc[nH]c23)cc1O	10.1%
COc1cc(CCc2cc(NC(=O)c3ccc(N4C[C@@H](C)N[C@@H](C)C4)cc3)n[nH]2)cc(OC)c1	12.5%
O=C(Nc1cccc2c(O)c(N=Nc3ccc(S(=O)(=O)Nc4nccs4)cc3)cc(N=Nc3ccc(S(=O)(=O)Nc4nccs4)cc3)c12)C(Cl)Cl	102%
O=C1CC[C@H](c2ccc(O)c3c2C(=O)[C@@H]2O[C@@H]2C3=O)c2cccc(O)c21	-20.5% (active)
COc1ccc(-c2cc(C(=O)N=Nc3c(O)[nH]c4ccc(Br)cc34)no2)cc1	95.1%
CC[C@@H]1OC(=O)[C@H](C)[C@@H](O[C@H]2C[C@@](C)(OC)[C@@H](O)[C@H](C)O2)[C@H](C)[C@@H](O[C@@H]2O[C@H](C)C[C@H](N(C)C)[C@H]2O)[C@](C)(O)C[C@@H](C)[C@@H]2N[C@@H](COCCOC)O[C@H]([C@H]2C)[C@]1(C)O	94.2%
COc1ccc(/C(=N\O)c2cc(OC)c(OC)c(OC)c2)c(OC)c1N	-23.8% (active)
CC(=O)Oc1c(C)c(OC(C)=O)c2c(c1C(C)=O)OC1CC(=O)C(C(C)=O)=C(O)C21C (stereo not drawn)	79.4%
O=c1c2c3c(sc2n2c(-c4cc(-c5ccccc5)nn4-c4ccccc4)nnc2n1Cc1ccccc1)CCCC3	50.7%
O=C(CSc1nc2ccc([N+](=O)[O-])cc2[nH]1)Nc1ccc([N+](=O)[O-])cc1	12.7%
O=c1c2c(=NCCCN3CCCC3)cc3c(=O)n(CCCN4CCCC4)c(=O)c4c(NCCCN5CCCC5)cc(c(O)n1CCCN1CCCC1)c2c4-3	29.9%
Oc1ccc(Nc2ccc3ccccc3c2)cc1	54.9%
COC(=O)c1cnc2c(c1)Oc1ccccc1-c1ccnn1-2	98.3%
COc1ccc(-c2cc(-c3cccc(Cl)c3)c(C#N)c(=O)[nH]2)c(OC)c1	95.6%
COc1cc2c3c(n([C@H]4CCOC4)c(=O)c2cc1OC)-c1cc2c(cc1C3=O)OCO2	25%
COc1ccc2c(c1)C(=O)c1c-2c(OCCN(C)C)nc2ccccc12	25.4%
CC(=O)O[C@H]1CC[C@@]2(C)[C@@H](CC[C@@H]3[C@@H]2CC(=O)[C@@]2(C)[C@H]3C[C@@H](C3CCCC3=O)[C@@H]2C(C)=O)C1 (stereo partly drawn)	51.8%

— PubChem BioAssay (NCI)
